Among all 330,000 compounds or so, about 4,600 (1.4%) were called active. Many of the other results were omitted from the sample, so actives are more common in it than they were. A number with no mark means an inactive call.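 How the source made its calls: active means inhibition of 40% or more at the single tested concentration; inactive means the rest.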
assay: growth inhibitors of isogenic TIM10 control yeast, primary screen, counter-screen for tim10-1 yeast inhibitor project, luminescence, uHTS (AID 463195);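 further: wild-type TIM10 isogenic control strain grown at permissive 25 °C; 0% = DMSO yeast wells and 100% = minimal medium wells without yeast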; settings: S. cerevisiae TIM10 strain growth, BacTiter-Glo luminescence, 24 h; at 10 µM; active compounds read high

Row | SMILES | inhibition
1 | CC(=O)NCc1ccc(S(=O)(=O)NC2CCN(Cc3ccccc3)CC2)cc1 | 0.58%
2 | CCOc1cc(-c2cc(-c3ccc(OC)cc3)nc(N)c2C#N)ccc1O | 34%
3 | O=C(O)CC1(CC(=O)Nc2cccc(C(F)(F)F)c2)CCCC1 | -9.42%
4 | O=c1[nH]cnc2c1c(-c1ccccc1)cn2-c1ccc(F)cc1 | 42.6% (active)
5 | FC(F)(F)C1CCCN(c2nsc3ccccc23)C1 (stereo unspecified) | 2.15%
6 | O=C(Nc1ccccc1F)c1ccc(S(=O)(=O)N2CCCCCC2)cc1 | 12.4%
7 | COc1ccc(Cc2nnc(N/N=C/c3ccccc3O)[nH]c2=O)cc1OC | 9.37%
8 | Cc1cccc(NC(=O)c2ccc([N+](=O)[O-])o2)c1 | 60.3% (active)
9 | COc1ccccc1N1CCN(C(=O)C2Cc3ccccc3CN2C(=O)c2ccco2)CC1 (stereo unspecified) | 22%
10 | COc1ccc(N2C(=O)C(CC(=O)Nc3ccc(F)cc3)N(CCc3cccs3)C2=O)cc1 (stereo unspecified) | 27.1%
11 | C/C(CC(=O)Nc1cccc(C(F)(F)F)c1)=N\NC(=O)C(=O)NCC(C)C | 10.5%
12 | O=C(N/N=C\c1cccc(Br)c1)c1ccccc1-n1cccc1 | 51.9% (active)
13 | CCC(C)(C)n1nnnc1C(c1cccs1)N1CCN(c2nc3ccccc3s2)CC1 (stereo unspecified) | 37.8%
14 | CC(=O)c1ccc(N2CCN(C(=O)c3ccc(Cl)c(S(=O)(=O)NC4CC4)c3)CC2)c(F)c1 | -5.83%
15 | O=C(NCCc1ccc(F)cc1)c1ccc(S(=O)(=O)N2CCCCC2)cc1 | 41.7% (active)
16 | O=C(COc1ccccc1)Nc1nonc1NC(=O)COc1ccccc1 | 7.03%
17 | CCOCCCn1c(SCC(=O)Nc2cc(OC)ccc2OC)nc2ccccc2c1=O | 11.4%
18 | COc1ccc(S(=O)(=O)N2CCN(C(=O)NC3CCCCC3)CC2)cc1 | -5.18%
19 | O=C(Nc1ccc2oc(-c3ccc4ccccc4c3)nc2c1)c1cccs1 | 0.529%
20 | COc1ccc(/C=N/Nc2ccccc2C(=O)O)cc1 | 13.9%
21 | Cc1csc(CN(C)C(=O)CC2C(=O)NCCN2CC(C)(C)C)n1 (stereo unspecified) | -12.9%

Row | SMILES | inhibition
22 | CC1CCCC(C)N1C(=O)CN1CCN(c2nc(-c3ccc(F)cc3)cs2)CC1 (stereo unspecified) | 44.9% (active)
23 | CC1=NN(c2ccc(Cl)c(C(=O)O)c2)C(=O)/C1=C/c1ccc(-c2ccccc2[N+](=O)[O-])o1 | 12.6%
24 | COc1ccc(N2CCC(CNC(=S)Nc3c(C)cccc3C)C2)cc1 (stereo unspecified) | 16.7%
25 | Cc1cccc(NC(=O)CN2CCN(C(=O)C3CCN(C(=O)/C=C/c4ccccc4)CC3)CC2)c1C | 8.87%
26 | CCC12CN3CC(CC)(CN(C1)C31C(=O)N(C)c3ccc(C)cc31)C2=O (stereo unspecified) | -4.81%
27 | COc1cc(CC(=O)N2CCC(n3nccc3NC(=O)C3CC3)CC2)cc(OC)c1OC | -1.91%
28 | N#C/C(=C(\O)C(F)(F)F)c1nnc2n1CCCCC2 | -10.3%
29 | CC(=O)Nc1ccc(S(=O)(=O)NCC(=O)OCc2cc(=O)oc3ccc4ccccc4c23)cc1 | 6.88%
30 | O=C1C=CC(=O)N1c1ccc(N2CCCCC2)cc1 | 73.2% (active)
31 | Cc1cccc(N(CC(O)CN(C)C)S(=O)(=O)c2ccccc2)c1 (stereo unspecified) | 0.713%
32 | Cc1ccc(N(CC(O)CN2CCCC2)S(=O)(=O)c2ccccc2)cc1 (stereo unspecified) | -2.21%
33 | O=C(Oc1ccc([N+](=O)[O-])cc1)c1ccc2ccccc2n1 | 40.4% (active)
34 | O=C(NC(=O)c1ccccc1N1CCCCC1)Nc1ccc(Br)cc1 | 14.8%
35 | Cc1ccc2nc(Nc3ncc4c(n3)CC(C)(C)CC4=O)nc(C)c2c1 | 5.07%
36 | N/C(Cc1ccc([N+](=O)[O-])cc1)=N\OC(=O)COc1ccc2ccccc2c1 | 44.4% (active)
37 | COc1ccc(N2CC(C(=O)NCCS(=O)(=O)N3CCN(c4ccccc4)CC3)CC2=O)cc1 (stereo unspecified) | -13.2%
38 | CCOC(=O)C(=Cc1ccccc1OC)C(=O)OCC | 49% (active)
39 | CC(=O)Nc1ccc(Nc2c([N+](=O)[O-])cc(S(C)(=O)=O)cc2[N+](=O)[O-])cc1 | -6.6%
40 | CC1CCCN(CCOCCOc2ccccc2-c2ccccc2)C1 (stereo unspecified) | -0.424%
41 | O=C(Cn1nnc2ccccc2c1=O)NCc1ccc(Cl)cc1 | -13.1%
42 | O=C(NCc1ccccc1)C1CCCN(c2nc3ccsc3c(=O)s2)C1 (stereo unspecified) | -2.48%

Row | SMILES | inhibition
43 | Cc1ccc(CCN2CC(C(=O)O)CC2=O)cc1 (stereo unspecified) | -9.17%
44 | COc1cc2cc(CN(CCN3CCCC3)C(=O)Nc3ccccc3Cl)c(=O)[nH]c2cc1OC | 1.82%
45 | CC1CN(C(=S)Nc2ccc(S(N)(=O)=O)cc2)CC(C)O1 (stereo unspecified) | 2.19%
46 | COC(=O)CNC(=O)C(CCSC)NC(C)=O (stereo unspecified) | -26.2%
47 | CCCCc1cc2c(s1)CCCC/C2=N/O | 22.6%
48 | CC(C)n1c(O)c(N=Nc2ccccn2)c2ccccc21 | 3.1%
49 | COc1ccc(-c2n[nH]c(C)c2-c2ccccc2OC)c(O)c1 | 25.2%
50 | Cc1nn(C(=O)c2ccoc2C)c(N)c1-c1ccccc1 | -12.3%
51 | COc1cccc(-n2c(=S)sc3c(=O)n(-c4ccccc4C)c(SCC(=O)O)nc32)c1 | 8.02%
52 | Cc1ccc(-c2noc(CSc3nnc(-c4ccncc4)n3-c3ccc(F)cc3)n2)cc1 | 46.2% (active)
53 | Cc1ccccc1NCC(=O)N/N=C\c1ccc([N+](=O)[O-])s1 | 56% (active)
54 | COc1ccc(NC(=O)C2COc3ccccc3O2)cc1 (stereo unspecified) | -1.21%
55 | O=[N+]([O-])c1ccc(N2CCN(c3ccc(F)cc3)CC2)cn1 | 9.61%
56 | CC(C)N(Cc1ccccc1)C(=S)Nc1ccc(OC(F)F)cc1 | 44% (active)
57 | CC1CC(=O)Nc2ccccc2N1S(=O)(=O)c1cccs1 (stereo unspecified) | 5.91%
58 | CN(C)Cc1c(O)ccc2occ(C(O)c3ccccc3)c12 (stereo unspecified) | 9.39%
59 | Cc1ccc(NS(=O)(=O)c2ccc3c(c2)n(C)c(=O)c(=O)n3C)c(C)c1 | -2%
60 | Cc1ccc(C(=O)/C=C/c2c(C)nn(-c3ccccc3)c2Cl)cc1 | 29.3%
61 | O=[N+]([O-])c1cccc(Nc2c3ccccc3nc3ccccc23)c1 | 42.1% (active)
